Test results as given in the supplement of paper PMC11732987, “Enantioselective OTUD7B fragment discovery through chemoproteomics screening and high-throughput optimisation” (Communications Chemistry, 2025).

Key:
Assay in all cases: log2 ratio of Biotin-Ahx-Ub-VS probe labelling (fragment/DMSO); higher = less target engagement (more negative = stronger competition), active = hit call of the paper (q ≤ 0.05, log2 ratio ≤ -1)
Conditions in all cases: compound concentration: 200 uM; treatment time: 3 h
ALG13 = biological target: T1, ALG13 (UniProt Q9NP73)
T1 sequence (whole entry): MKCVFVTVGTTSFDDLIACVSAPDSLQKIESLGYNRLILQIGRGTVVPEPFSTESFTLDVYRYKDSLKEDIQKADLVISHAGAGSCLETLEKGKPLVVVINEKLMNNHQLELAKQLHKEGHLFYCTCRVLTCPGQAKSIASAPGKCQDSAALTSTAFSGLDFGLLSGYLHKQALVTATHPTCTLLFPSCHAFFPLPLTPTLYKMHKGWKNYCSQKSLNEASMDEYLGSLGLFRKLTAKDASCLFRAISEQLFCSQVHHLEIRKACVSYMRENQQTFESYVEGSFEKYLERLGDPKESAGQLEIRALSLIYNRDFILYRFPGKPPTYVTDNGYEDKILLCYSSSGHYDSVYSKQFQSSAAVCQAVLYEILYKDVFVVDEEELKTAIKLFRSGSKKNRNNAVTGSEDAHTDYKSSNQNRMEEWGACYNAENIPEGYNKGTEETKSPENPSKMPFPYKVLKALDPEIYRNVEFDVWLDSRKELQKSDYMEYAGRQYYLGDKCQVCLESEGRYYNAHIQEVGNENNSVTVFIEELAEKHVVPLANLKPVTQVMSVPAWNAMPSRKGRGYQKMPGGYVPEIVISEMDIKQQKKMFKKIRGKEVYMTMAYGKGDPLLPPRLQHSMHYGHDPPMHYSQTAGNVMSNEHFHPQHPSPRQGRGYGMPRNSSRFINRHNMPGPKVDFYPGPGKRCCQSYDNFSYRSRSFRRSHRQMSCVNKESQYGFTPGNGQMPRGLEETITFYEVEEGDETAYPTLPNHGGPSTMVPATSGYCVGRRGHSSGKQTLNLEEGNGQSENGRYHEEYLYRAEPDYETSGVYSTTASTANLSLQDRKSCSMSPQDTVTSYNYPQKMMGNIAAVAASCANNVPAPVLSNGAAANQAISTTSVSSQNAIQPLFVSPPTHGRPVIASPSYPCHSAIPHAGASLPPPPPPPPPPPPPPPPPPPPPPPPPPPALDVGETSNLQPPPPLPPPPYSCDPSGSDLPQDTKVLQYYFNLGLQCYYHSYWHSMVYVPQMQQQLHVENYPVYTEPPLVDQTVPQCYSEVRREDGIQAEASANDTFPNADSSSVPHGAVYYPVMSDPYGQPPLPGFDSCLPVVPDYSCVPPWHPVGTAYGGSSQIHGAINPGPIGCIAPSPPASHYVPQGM
How it was run: (§1)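 HEK293T lysate (495 µg per sample, in Tris/CHAPS/IGEPAL buffer with protease inhibitors) was treated in triplicate with fragment at 200 µM or with DMSO for 3 h. It was then treated with Biotin-Ahx-Ub-VS (0.5 µM final) for 1 h. Labelled DUBs were NeutrAvidin-enriched, digested with LysC and trypsin, and run by diaPASEF LC-MS/MS. Spectronaut label-free quantities were global-median-normalised. Values are average log2 ratios fragment/DMSO by unpaired t-test, using proteins with ≥2 unique peptides.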

ATXN3 = ATXN3 (UniProt P54252)
How it was run: as §1

BAP1 = biological target: T2, BAP1 (UniProt Q92560)
T2 sequence (whole entry): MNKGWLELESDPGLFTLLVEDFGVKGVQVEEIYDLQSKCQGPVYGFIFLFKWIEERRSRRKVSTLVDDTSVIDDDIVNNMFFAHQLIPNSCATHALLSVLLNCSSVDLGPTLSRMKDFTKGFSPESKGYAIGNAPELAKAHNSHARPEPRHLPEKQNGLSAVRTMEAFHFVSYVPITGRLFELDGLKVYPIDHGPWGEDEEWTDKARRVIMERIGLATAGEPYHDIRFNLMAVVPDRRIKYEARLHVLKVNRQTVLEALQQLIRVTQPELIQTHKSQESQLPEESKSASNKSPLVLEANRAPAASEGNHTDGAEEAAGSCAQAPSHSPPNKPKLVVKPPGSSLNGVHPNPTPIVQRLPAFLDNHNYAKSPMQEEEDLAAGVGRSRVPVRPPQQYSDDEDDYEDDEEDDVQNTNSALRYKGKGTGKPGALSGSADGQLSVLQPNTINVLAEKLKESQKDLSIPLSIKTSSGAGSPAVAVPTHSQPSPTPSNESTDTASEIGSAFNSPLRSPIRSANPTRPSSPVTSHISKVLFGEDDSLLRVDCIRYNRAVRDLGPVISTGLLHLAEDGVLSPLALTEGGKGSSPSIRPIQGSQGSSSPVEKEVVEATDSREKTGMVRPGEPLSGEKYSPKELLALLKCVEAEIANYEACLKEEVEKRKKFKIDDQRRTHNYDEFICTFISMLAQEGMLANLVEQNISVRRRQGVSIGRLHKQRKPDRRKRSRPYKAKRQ
How it was run: as §1

EIF3F = EIF3F (UniProt O00303)
How it was run: as §1

EIF3H = EIF3H (UniProt O15372)
How it was run: as §1

FAM105A = biological target: T3, FAM105A (UniProt Q9NUU6)
T3 sequence (whole entry): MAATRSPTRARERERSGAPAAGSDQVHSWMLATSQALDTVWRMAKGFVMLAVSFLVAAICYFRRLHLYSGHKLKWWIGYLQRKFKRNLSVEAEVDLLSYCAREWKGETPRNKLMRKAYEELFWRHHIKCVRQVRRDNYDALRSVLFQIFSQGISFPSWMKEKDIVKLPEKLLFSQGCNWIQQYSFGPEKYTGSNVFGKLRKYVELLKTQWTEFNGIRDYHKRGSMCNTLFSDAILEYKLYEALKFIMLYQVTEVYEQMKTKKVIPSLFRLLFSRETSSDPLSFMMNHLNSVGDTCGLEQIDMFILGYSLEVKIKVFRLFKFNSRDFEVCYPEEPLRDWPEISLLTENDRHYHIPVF
How it was run: as §1

OTUB1 = OTUB1 (UniProt Q96FW1)
How it was run: as §1

OTUD4 = biological target: T4, OTUD4 (UniProt Q01804)
T4 sequence (whole entry): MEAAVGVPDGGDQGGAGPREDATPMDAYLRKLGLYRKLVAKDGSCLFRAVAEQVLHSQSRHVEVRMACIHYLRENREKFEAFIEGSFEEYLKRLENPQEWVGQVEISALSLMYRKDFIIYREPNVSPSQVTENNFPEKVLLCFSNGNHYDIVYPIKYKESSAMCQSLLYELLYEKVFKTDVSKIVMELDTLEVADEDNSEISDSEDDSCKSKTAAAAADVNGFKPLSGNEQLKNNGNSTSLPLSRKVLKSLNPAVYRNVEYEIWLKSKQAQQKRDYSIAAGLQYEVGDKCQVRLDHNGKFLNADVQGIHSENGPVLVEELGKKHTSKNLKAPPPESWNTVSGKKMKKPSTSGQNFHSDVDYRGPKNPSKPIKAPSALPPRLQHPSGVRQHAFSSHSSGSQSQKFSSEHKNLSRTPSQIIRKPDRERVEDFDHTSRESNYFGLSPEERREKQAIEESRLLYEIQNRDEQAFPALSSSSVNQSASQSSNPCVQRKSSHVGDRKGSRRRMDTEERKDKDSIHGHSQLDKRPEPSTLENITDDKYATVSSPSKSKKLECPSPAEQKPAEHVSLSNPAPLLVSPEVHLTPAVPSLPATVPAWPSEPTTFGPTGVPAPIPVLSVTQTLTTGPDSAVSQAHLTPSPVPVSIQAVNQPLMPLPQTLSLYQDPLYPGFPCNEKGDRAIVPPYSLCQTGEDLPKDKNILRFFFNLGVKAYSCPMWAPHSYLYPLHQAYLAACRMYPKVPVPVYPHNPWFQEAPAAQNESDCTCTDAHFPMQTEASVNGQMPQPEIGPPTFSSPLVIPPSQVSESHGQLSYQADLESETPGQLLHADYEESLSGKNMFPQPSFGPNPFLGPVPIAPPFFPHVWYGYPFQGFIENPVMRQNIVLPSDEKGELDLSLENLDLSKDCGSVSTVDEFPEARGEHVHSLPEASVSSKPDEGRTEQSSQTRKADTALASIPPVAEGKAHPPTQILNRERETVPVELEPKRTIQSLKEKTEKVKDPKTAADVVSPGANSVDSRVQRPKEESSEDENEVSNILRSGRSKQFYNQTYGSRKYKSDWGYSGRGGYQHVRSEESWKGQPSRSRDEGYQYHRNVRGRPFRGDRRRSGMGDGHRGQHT
How it was run: as §1

OTUD5 = biological target: T5, OTUD5 (UniProt Q96G74)
T5 sequence (whole entry): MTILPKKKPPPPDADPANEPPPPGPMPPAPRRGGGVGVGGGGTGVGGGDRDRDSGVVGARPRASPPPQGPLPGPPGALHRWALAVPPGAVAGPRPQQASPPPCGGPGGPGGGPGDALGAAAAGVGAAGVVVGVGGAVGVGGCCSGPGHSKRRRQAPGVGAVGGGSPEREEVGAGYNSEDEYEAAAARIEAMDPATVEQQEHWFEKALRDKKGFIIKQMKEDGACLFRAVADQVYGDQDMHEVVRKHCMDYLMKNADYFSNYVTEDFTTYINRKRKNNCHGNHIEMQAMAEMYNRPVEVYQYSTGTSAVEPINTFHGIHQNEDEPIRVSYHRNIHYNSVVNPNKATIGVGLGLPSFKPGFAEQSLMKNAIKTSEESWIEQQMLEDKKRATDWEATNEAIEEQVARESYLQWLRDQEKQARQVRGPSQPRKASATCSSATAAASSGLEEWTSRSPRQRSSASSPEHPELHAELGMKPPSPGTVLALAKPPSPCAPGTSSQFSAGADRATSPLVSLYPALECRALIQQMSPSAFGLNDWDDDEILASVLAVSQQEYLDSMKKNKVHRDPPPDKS
How it was run: as §1

Measured: log2 ratio of Biotin-Ahx-Ub-VS probe labelling

EIF3H, sequence (O15372 whole entry): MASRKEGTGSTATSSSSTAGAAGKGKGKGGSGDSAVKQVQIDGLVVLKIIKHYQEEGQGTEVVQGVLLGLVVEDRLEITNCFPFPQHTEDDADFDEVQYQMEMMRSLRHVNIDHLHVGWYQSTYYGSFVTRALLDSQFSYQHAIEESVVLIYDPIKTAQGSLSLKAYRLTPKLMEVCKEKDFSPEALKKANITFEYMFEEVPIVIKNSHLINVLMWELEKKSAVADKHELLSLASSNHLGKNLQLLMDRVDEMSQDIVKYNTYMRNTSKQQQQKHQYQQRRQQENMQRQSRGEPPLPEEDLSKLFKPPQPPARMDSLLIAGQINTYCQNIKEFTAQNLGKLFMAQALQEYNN
OTUB1, sequence (Q96FW1 whole entry): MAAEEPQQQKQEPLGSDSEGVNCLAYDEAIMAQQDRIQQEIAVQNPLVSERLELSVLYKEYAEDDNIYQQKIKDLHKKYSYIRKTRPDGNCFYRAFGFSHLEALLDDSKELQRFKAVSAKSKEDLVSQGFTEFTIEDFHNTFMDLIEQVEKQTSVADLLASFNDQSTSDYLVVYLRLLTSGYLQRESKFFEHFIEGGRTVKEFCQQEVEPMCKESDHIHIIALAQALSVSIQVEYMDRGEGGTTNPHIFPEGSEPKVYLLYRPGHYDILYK
ATXN3, sequence (P54252 whole entry): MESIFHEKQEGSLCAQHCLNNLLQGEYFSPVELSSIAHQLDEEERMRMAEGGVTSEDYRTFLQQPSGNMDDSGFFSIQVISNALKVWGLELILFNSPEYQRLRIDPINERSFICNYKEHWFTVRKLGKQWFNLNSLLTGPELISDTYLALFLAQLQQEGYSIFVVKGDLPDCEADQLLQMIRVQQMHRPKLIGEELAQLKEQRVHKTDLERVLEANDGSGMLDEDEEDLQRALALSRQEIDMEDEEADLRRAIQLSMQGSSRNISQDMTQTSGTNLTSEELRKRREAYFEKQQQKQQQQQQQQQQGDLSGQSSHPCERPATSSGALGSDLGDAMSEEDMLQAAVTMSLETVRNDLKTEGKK
EIF3F, sequence (O00303 whole entry): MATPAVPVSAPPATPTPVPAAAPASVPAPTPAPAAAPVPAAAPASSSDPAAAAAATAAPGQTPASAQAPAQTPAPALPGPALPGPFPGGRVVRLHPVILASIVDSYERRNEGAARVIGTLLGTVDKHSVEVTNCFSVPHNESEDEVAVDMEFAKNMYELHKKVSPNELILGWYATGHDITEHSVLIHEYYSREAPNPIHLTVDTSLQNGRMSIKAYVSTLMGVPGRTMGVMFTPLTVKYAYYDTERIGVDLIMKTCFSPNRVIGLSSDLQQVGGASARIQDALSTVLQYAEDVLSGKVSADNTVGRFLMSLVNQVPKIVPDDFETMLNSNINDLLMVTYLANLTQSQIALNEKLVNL

O=C(CCl)NC1CCC2(CC1)OCCO2
inactive: ALG13 0.0856 | ATXN3 -0.347 | BAP1 -0.944 | EIF3F -0.268 | EIF3H 0.0155 | FAM105A 0.137 | OTUB1 -0.114 | OTUD4 -0.376 | OTUD5 -0.414
